Most compounds without a hit are left out; they make up all but 3.5% or so of the library.
mHTT-CaM PPI inh = mHTT-calmodulin interaction abrogation; P42858; inhibition, % at 15 µM; AlphaScreen His-mHTT/GST-CaM binding, luminescence; AID 1671202; hit rate 3.6% among 190,000;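 further: 0% = both proteins with DMSO and 100% = one protein alone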
Pf apPOL block = Pf-apPOL DNA polymerase inhibition | Recombinant Pf-apPOL, molecular beacon fluorescence, 1.5 h | inhibition, % at 10 µM | hit rate 0.25% among 210,000 | AID 1794808
Active calls of the source: *; . = no result given. No stated cut-off is given here; in the data, active means inhibition above about 50%; inactive means the rest.

SMILES	mHTT-CaM PPI inh	Pf apPOL block
Cc1ccccc1-n1nc2c(c1NC(=O)CCc1ccccc1)CS(=O)(=O)C2	-5	-3
Cc1ccc(NC(=O)N2CCC3(CC2)Nc2cc(F)ccc2-n2cccc23)cc1Cl	77*	5
O=C(c1ccc(Cl)cc1)N1N=C(c2ccc([N+](=O)[O-])cc2)CC1(O)C(F)(F)F (centres undefined)	51*	-1
CC(C)CCn1c(NCCN)nc2c1c(=O)[nH]c(=O)n2C	0	-2
CC(C)C(=O)NC(Cc1ccccc1)c1nnc(N2CCCCC2)o1 (centres undefined)	-5	0
O=C1c2cccnc2C(=O)N1c1ccc(N2C(=O)c3cccnc3C2=O)c(Cl)c1	63*	0
CCOc1ccccc1C(=O)N1CCN(c2ncnc3c2CCC3)CC1	-3	2
O=S(=O)(O)c1cc(I)c(O)c2ncccc12	100*	-194
Cc1noc(-c2cccc(C(F)(F)F)c2)c1C(=O)NC(C)c1ccccc1 (centres undefined)	-2	-5
O=C(Nc1ccc(O)c2c(=O)cc(-c3ccccc3Cl)oc12)c1ccc(Cl)cc1Cl	-3	1
CN(CCCNC(=O)C1CCN(c2ccc(N3CCCCC3)nn2)CC1)c1ccccc1	54*	-9
CS(=O)(=O)N(Cc1ccccc1)c1ccc(C(=O)Nc2ccc(F)cc2)cc1	7	0
CCN(Cc1ccccc1)C(=O)CN(C)S(=O)(=O)c1ccc2[nH]c3c(c2c1)CCCC3	65*	-3
COc1ccc(C2CC(O)(c3ccccc3)Oc3c(C)ccc(C(C)C)c32)cc1 (centres undefined)	55*	2
O=C(Cc1nnc(-c2ccccc2)o1)NC1CCCC1	-5	-4
COc1ccccc1N1COc2ccc(F)cc2C1	47	5
O=C1N(Cc2ccccc2F)c2ccccc2C12OCCCO2	-28	-7
N#CC1=C(N)Oc2cc(N)ccc2C1c1cc(Br)cs1 (centres undefined)	13	-2
COCOCCn1cc(CN2CCS(=O)(=O)N(Cc3ccc(-c4ccc(C)cc4)cc3)C(C)C2=O)nn1 (centres undefined)	-4	-19
CC(=O)C1=C(C)NC(SCC(N)=O)=C(C#N)C1c1cccc([N+](=O)[O-])c1 (centres undefined)	0	-3
COc1ccc(CNC(=O)N2CC(C)C(c3nc(-c4ccncc4)no3)C2)cc1 (centres undefined)	1	-6
O=c1[nH]c2ccc(Br)cc2c(=O)n1C1CCCCC1	52*	-3
CCOC(=O)c1cnc2nc(C)ccc2c1Nc1cccc(Br)c1	29	-13
O=C(NCCOc1ccccc1)C1CC(=O)N(c2ccc(Cl)cc2)C1 (centres undefined)	-2	-4
O=C(NCCc1c[nH]c2ccccc12)C1CCc2nc(N3CCCC3)ncc2C1 (centres undefined)	54*	-3
SMILES	mHTT-CaM PPI inh	Pf apPOL block
Nc1n[nH]c(CCCc2nc(N)n[nH]2)n1	-5	-2
CN(CC(=O)NC1CCCCCC1)S(=O)(=O)c1ccc2[nH]c3c(c2c1)CCCC3	59*	-1
CC(C)c1ccc(/C=C/C(=O)Nc2nc3ccc(S(C)(=O)=O)cc3s2)cc1	10	-5
CCOC(=O)c1cnc2nc(C)ccc2c1Nc1ccc(F)c(Cl)c1	68*	-10
COc1ccc(C(=O)Cc2ccccc2)c(OC)c1	-12	-5
CC(C)(C)c1ccc2[nH]c3c(cc(NCCO)c4c(=O)c5ccccc5c(=O)c43)oc2c1	24	-2
CCCCOC(=O)c1nnc(-c2ccc([N+](=O)[O-])cc2)o1	.	-4
O=C(NCc1ccccc1)C(=Cc1cn(-c2ccccc2)nc1-c1ccccc1)NC(=O)c1ccccc1	.	-5
COc1cc(-c2nc(NCc3ccc(F)cc3)c3ccccc3n2)cc(OC)c1OC	88*	16
O=C(CN1C(=O)C(c2ccccc2)=NC12CCCCCC2)Nc1ccccc1	45	1
O=C(CSc1nc(=O)[nH]c2c1CCC2)c1ccc(Cl)cc1	36	76*
CC(NC(=O)Cc1csc(SCC(=O)Nc2ccc(F)cc2)n1)c1ccccc1 (centres undefined)	-11	-3
CCOc1ccc(-c2nnc(Nc3ccc(OC)c(C(=O)NC)c3)c3ccccc23)cc1	69*	8
Cc1ccc(/C=C2\SC(c3ccccc3)=NC2=O)o1	56*	-6
COc1ccc(Cl)cc1N1CCN(C(C)C(=O)Nc2ccc(C)cc2)CC1 (centres undefined)	99*	0
COc1ccc(OC)c(C2CC(c3ccc(Br)cc3)Nc3ncnn32)c1 (centres undefined)	61*	-2
O=c1c2ccccc2c(-c2ccc(F)cc2)nn1-c1cc(N2CCOCC2)ccc1[N+](=O)[O-]	35	0
COc1cccc(C2C3=C(CC(C)(C)CC3=O)Nc3nc(-c4cccc(Cl)c4)nn32)c1 (centres undefined)	1	-2
COc1ccccc1-c1cnn2c(C)cc(C)nc12	-15	-2
CC(=O)c1cccc(NC(=O)N2CCCC3(C2)Nc2ccccc2NC3=NC(C)(C)C)c1 (centres undefined)	27	4
CN(C)c1ccc(CN2CCc3nc(Nc4ccc5c(c4)OCO5)ncc3C2)cc1	40	0
CCCNC(=O)c1cn(-c2cccc(F)c2)nn1	-8	0
Cc1ccc(N2NC(=O)/C(=C\c3ccc(-c4cccc([N+](=O)[O-])c4)o3)C2=O)cc1C	13	-4
O=[N+]([O-])c1ccc(Sc2nc3ccccc3o2)c([N+](=O)[O-])c1	12	2
CCOc1ccc(CCNC(=O)Cn2nnc(-c3ccccc3F)n2)cc1OCC	5	-2
SMILES	mHTT-CaM PPI inh	Pf apPOL block
N#Cc1c(NC(=O)c2cc3ncc(Br)cn3n2)sc2c1CCCC2	-5	-1
O=C(NCCc1csc(C2CCCN(C(=O)c3ccccc3)C2)n1)C1CC1 (centres undefined)	-4	-2
COc1ccc2cc(C(=O)NC(C)=O)c(=Nc3ccc(F)cc3)oc2c1	4	2
Oc1c(Cl)cc(Cl)cc1C=Nc1cccc2cccnc12	55*	6
CC12NC(=O)NC(c3cc(Cl)ccc3O1)C2C(=O)Nc1ccc(Cl)cc1 (centres undefined)	2	-4
CC(C)Cn1c(=O)c2cc(C(=O)N3CCCC3)nn2c2ccccc21	24	-7
Cc1cc(Cl)cc2c3c([nH]c12)CCC(NC(=O)C1CCCC1)C3 (centres undefined)	49	-4
O=C(NC(Nc1cccc2cccnc12)C(Cl)(Cl)Cl)c1ccc(Br)cc1 (centres undefined)	3	-10
COc1ccc(S(=O)(=O)N=C2C=C(Br)C(=O)C(Br)=C2)cc1	46	-1
O=C(NCCc1cccs1)c1cccc(N2CCNC(c3ccccc3)C2)n1 (centres undefined)	87*	34
Cc1oc(C2CCN(C(=O)c3ccc(F)cc3Cl)CC2)nc1C(=O)N(C)C	-23	-1
Cc1cc(C2CCCN2C(=O)Nc2ccc(C)c(F)c2)no1 (centres undefined)	-7	-2
COc1ccc(C2Oc3ccccc3C3CC(c4cccs4)=NN32)cc1O (centres undefined)	52*	10
COc1ccc(-n2nc3c(c2NC(=O)c2ccco2)CS(=O)(=O)C3)cc1	4	1
O=S(=O)(NCC(O)c1cccs1)c1cc(F)ccc1F (centres undefined)	-12	-2

High-throughput results (PubChem BioAssay)
